Results taken from PMC4336329 (PLoS ONE, 2015).
In all, about 310,000 compounds went through this assay and about 14,000 (4.5%) showed an effect of 50% or more. Effects have a minus sign here. Many of the other results were omitted from the sample, so strong results are more common in it than they were.

Each molecule was assayed against human ether-à-go-go-related gene (hERG) potassium channel (human, UniProt Q12809) (assay: primary screen, population patch clamp on CHO cells stably expressing hERG; higher = less effect of the substance).
human ether-à-go-go-related gene (hERG) potassium channel, sequence (Q12809 whole entry, looked up): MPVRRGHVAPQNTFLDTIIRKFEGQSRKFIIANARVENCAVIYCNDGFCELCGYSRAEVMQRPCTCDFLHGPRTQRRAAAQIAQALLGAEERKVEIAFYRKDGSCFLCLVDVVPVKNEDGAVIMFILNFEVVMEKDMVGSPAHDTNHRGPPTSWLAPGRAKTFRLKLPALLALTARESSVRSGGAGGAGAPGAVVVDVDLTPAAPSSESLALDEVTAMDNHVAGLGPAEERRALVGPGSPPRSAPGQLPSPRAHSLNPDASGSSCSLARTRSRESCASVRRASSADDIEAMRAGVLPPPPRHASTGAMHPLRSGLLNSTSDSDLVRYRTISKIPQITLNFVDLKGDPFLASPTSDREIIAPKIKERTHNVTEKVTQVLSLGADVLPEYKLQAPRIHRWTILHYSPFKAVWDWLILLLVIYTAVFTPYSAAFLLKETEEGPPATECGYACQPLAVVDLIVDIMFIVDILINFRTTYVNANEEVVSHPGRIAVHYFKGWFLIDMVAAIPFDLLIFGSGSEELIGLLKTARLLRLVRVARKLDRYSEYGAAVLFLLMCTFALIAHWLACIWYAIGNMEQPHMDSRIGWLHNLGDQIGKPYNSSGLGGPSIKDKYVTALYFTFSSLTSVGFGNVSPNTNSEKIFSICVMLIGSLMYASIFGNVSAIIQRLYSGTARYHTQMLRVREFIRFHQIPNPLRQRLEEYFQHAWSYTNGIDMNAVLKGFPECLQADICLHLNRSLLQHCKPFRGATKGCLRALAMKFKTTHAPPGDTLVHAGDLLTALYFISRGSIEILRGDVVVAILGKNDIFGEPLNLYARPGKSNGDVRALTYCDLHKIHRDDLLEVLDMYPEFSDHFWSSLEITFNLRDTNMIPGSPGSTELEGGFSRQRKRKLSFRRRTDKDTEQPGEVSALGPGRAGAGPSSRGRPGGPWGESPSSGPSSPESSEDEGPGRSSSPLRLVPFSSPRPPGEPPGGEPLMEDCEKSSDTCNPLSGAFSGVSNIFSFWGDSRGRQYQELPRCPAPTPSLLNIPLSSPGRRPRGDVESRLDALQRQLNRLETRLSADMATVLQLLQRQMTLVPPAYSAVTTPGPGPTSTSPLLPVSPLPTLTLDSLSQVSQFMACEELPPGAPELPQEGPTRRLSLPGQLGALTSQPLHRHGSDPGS
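Further: peak tail current of the secondary pulse compared with the same well before compound.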

Compound	hERG current change (%, negative = inhibition) at 10uM
COc1ccc(NC(=S)N(CCCN2CCCCC2)Cc2cccs2)cc1	-61%
Fc1ccc(C2c3[nH]c4ccccc4c3CCN2Cc2ccoc2)cc1 (stereo not shown)	-26.8%
Cc1ccc(-n2c(SCC(=O)N/N=C/c3c(C)nn(-c4ccccc4)c3C)nc3ccccc3c2=O)cc1	-7.33%
Cc1n[nH]c(=O)nc1N1CCc2ccccc2C1	4.47%
O=C(CCCNS(=O)(=O)c1cccs1)N1CCN(c2ccc(F)cc2)CC1	-43.2%
CN(CC(=O)Nc1ccccc1Cl)C(=O)COC(=O)c1ccc(S(=O)(=O)C(F)F)cc1	-69.9%
CCN(CC)c1ccc(/C=N/Nc2nc(C)cc(=O)[nH]2)cc1	-20.5%
O=C(C1CCN(c2nnc(-n3cccc3)s2)CC1)N1CCCCC1	-6.55%
Cc1c(C)c2ccc(OCC(=O)N3CCC(C(=O)O)CC3)cc2oc1=O	-6.41%
COc1ccccc1CN1CCN(C(=O)COc2ccccc2)CC1	-8.47%
Cc1ccc(SCCOCCN2CCOCC2)cc1.Cl	-1.55%
Cc1ccc(C(=O)N/C(=C/c2cccnc2)C(=O)NCc2ccco2)cc1	-41.7%
Cc1ccc(Nc2ccc(C(N)=O)cc2[N+](=O)[O-])cc1C	8.9%
CN1CCCN(C(c2ccccc2)c2ccc(Cl)cc2)CC1.Cl (stereo not shown)	-73.8%
CCOc1ccc(CN2CCN(Cc3cccc4nonc34)CC2CCO)cc1 (stereo not shown)	-77.1%
CCOc1ccc(COC(=O)C2CC(=O)N(CCc3ccccc3)C2)cc1OC (stereo not shown)	-21.6%
O=C(C1CCCC1)N1CCN(S(=O)(=O)c2ccc(F)cc2)CC1	15.9%
CCOc1ccc(CN2CCN(Cc3nc(C(C)C)cs3)CC2CCO)cc1 (stereo not shown)	-82.2%
Cc1ccn2cc(-c3cnoc3C)nc2c1	6.49%
Cc1nn(-c2ccccc2)c(C)c1C(=O)NCc1ccc(S(N)(=O)=O)cc1	20.1%
O=C1N=C(N2CCN(c3ccccc3)CC2)S/C1=C/c1ccco1	-53.8%
CCOc1cc(-c2nccc3cc(OC)c(OC)cc23)cc(OCC)c1OCC	-46.8%
